Data taken from PubChem BioAssay AID1159580 (chemical genetic matrix, 2015).
About 2,000 (36%) of roughly 5,500 compounds were called active. Another 18% or so got no clear call; they are omitted. Cut-off read from the data, not from the text of the source: active = normalized growth mostly below about 0.91 (no sharp cut-off); inconclusive = no clear call, values can overlap the other calls; inactive = mostly above about 0.92. This is one part of the list.

Experiment: chemical genetic growth profiling, strain panel (AID 1159580);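 note: tested at 20 µM; growth read once vehicle control cultures reached saturation at 30 °C; 1 = growth at the plate median or of vehicle wells; lower values mean less growth of the strain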
Conditions: growth OD
[1] = S. cerevisiae deletion strains, locus YHR030C, strain SLT2, stronger effect = lower value

Measured: normalized growth

O=C(NNC(=S)Nc1ccc(Cl)cc1)c1ncc(C(F)(F)F)cc1Cl
inactive: S. cerevisiae deletion strains, locus YAR019C, strain CDC15, stronger effect = lower value 0.968 | S. cerevisiae deletion strains, locus YBL105C, strain PKC1, stronger effect = lower value 0.99 | S. cerevisiae deletion strains, locus YBR135W, strain CKS1, stronger effect = lower value 0.992 | S. cerevisiae deletion strains, locus YBR136W, strain MEC1, stronger effect = lower value 0.985 | S. cerevisiae deletion strains, locus YBR160W, strain CDC28, stronger effect = lower value 0.994 | S. cerevisiae deletion strains, locus YDL017W, strain CDC7, stronger effect = lower value 0.989 | S. cerevisiae deletion strains, locus YDL028C, strain MPS1, stronger effect = lower value 0.988 | S. cerevisiae deletion strains, locus YDL101C, strain DUN1, stronger effect = lower value 0.985 | S. cerevisiae deletion strains, locus YDL108W, strain KIN28, stronger effect = lower value 0.986 | S. cerevisiae deletion strains, locus YDL132W, strain cdc53, stronger effect = lower value 0.966 | S. cerevisiae deletion strains, locus YDL214C, strain PRR2, stronger effect = lower value 0.956 | S. cerevisiae deletion strains, locus YDR052C, strain DBF4, stronger effect = lower value 0.991 | S. cerevisiae deletion strains, locus YDR054C, strain cdc34, stronger effect = lower value 0.961 | S. cerevisiae deletion strains, locus YDR226W, strain ADK1, stronger effect = lower value 0.982 | S. cerevisiae deletion strains, locus YDR477W, strain SNF1, stronger effect = lower value 0.935 | S. cerevisiae deletion strains, locus YER123W, strain YCK3, stronger effect = lower value 0.863 | S. cerevisiae deletion strains, locus YER133W, strain GLC7, stronger effect = lower value 0.94 | S. cerevisiae deletion strains, locus YFL009W, strain cdc4, stronger effect = lower value 0.975 | S. cerevisiae deletion strains, locus YFL029C, strain CAK1, stronger effect = lower value 0.973 | S. cerevisiae deletion strains, locus YFR003C, strain YPI1, stronger effect = lower value 0.991 | S. cerevisiae deletion strains, locus YFR019W, strain FAB1, stronger effect = lower value 1 | S. cerevisiae deletion strains, locus YFR028C, strain CDC14, stronger effect = lower value 0.984 | S. cerevisiae deletion strains, locus YGR040W, strain KSS1, stronger effect = lower value 0.929 | S. cerevisiae deletion strains, locus YGR052W, strain FMP48, stronger effect = lower value 0.942 | S. cerevisiae deletion strains, locus YGR092W, strain DBF2, stronger effect = lower value 0.755 | [1] 0.901 | S. cerevisiae deletion strains, locus YHR079C, strain IRE1, stronger effect = lower value 0.768 | S. cerevisiae deletion strains, locus YHR082C, strain KSP1, stronger effect = lower value 1.08 | S. cerevisiae deletion strains, locus YHR205W, strain SCH9, stronger effect = lower value 0.981 | S. cerevisiae deletion strains, locus YIL147C, strain SLN1, stronger effect = lower value 0.972 | S. cerevisiae deletion strains, locus YJL095W, strain BCK1, stronger effect = lower value 0.791 | S. cerevisiae deletion strains, locus YJL128C, strain PBS2, stronger effect = lower value 0.971 | S. cerevisiae deletion strains, locus YJL157C, strain FAR1, stronger effect = lower value 0.912 | S. cerevisiae deletion strains, locus YJR016C, strain ILV3, stronger effect = lower value 0.974 | S. cerevisiae deletion strains, locus YJR066W, strain TOR1 (second series), stronger effect = lower value 0.885 | S. cerevisiae deletion strains, locus YJR066W, strain TOR1, stronger effect = lower value 1.01 | S. cerevisiae deletion strains, locus YKL048C, strain ELM1, stronger effect = lower value 0.986 | S. cerevisiae deletion strains, locus YKL067W, strain YNK1, stronger effect = lower value 0.95 | S. cerevisiae deletion strains, locus YKL101W, strain HSL1, stronger effect = lower value 0.926 | S. cerevisiae deletion strains, locus YKL193C, strain SDS22, stronger effect = lower value 0.984 | S. cerevisiae deletion strains, locus YKL203C, strain TOR2, stronger effect = lower value 1.01 | S. cerevisiae deletion strains, locus YLR113W, strain HOG1, stronger effect = lower value 0.886 | S. cerevisiae deletion strains, locus YLR133W, strain CKI1, stronger effect = lower value 0.932 | S. cerevisiae deletion strains, locus YLR403W, strain SFP1, stronger effect = lower value 0.91 | S. cerevisiae deletion strains, locus YML070W, strain DAK1, stronger effect = lower value 0.93 | S. cerevisiae deletion strains, locus YMR001C, strain CDC5, stronger effect = lower value 0.986 | S. cerevisiae deletion strains, locus YMR205C, strain PFK2 (second series), stronger effect = lower value 0.956 | S. cerevisiae deletion strains, locus YMR277W, strain FCP1, stronger effect = lower value 0.966 | S. cerevisiae deletion strains, locus YNL006W, strain LST8, stronger effect = lower value 0.991 | S. cerevisiae deletion strains, locus YNL020C, strain ARK1, stronger effect = lower value 0.929 | S. cerevisiae deletion strains, locus YNL161W, strain CBK1, stronger effect = lower value 0.981 | S. cerevisiae deletion strains, locus YNL183C, strain NPR1, stronger effect = lower value 0.854 | S. cerevisiae deletion strains, locus YNL207W, strain RIO2, stronger effect = lower value 0.973 | S. cerevisiae deletion strains, locus YNL222W, strain SSU72, stronger effect = lower value 0.979 | S. cerevisiae deletion strains, locus YNL307C, strain MCK1 (second series), stronger effect = lower value 0.912 | S. cerevisiae deletion strains, locus YOL078W, strain AVO1, stronger effect = lower value 0.972 | S. cerevisiae deletion strains, locus YOL136C, strain PFK27, stronger effect = lower value 0.939 | S. cerevisiae deletion strains, locus YOR061W, strain CKA2, stronger effect = lower value 0.925 | S. cerevisiae deletion strains, locus YOR119C, strain RIO1, stronger effect = lower value 0.962 | S. cerevisiae deletion strains, locus YOR231W, strain MKK1, stronger effect = lower value 0.843 | S. cerevisiae deletion strains, locus YOR329C, strain SCD5, stronger effect = lower value 0.99 | S. cerevisiae deletion strains, locus YPL031C, strain PHO85, stronger effect = lower value 0.901 | S. cerevisiae deletion strains, locus YPL153C, strain RAD53, stronger effect = lower value 0.882 | S. cerevisiae deletion strains, locus YPL204W, strain HRR25, stronger effect = lower value 0.86 | S. cerevisiae deletion strains, locus YPL209C, strain IPL1, stronger effect = lower value 0.992 | S. cerevisiae deletion strains, locus YPL256C, strain CLN2, stronger effect = lower value 0.875 | S. cerevisiae deletion strains, locus YPR025C, strain CCL1, stronger effect = lower value 0.98 | S. cerevisiae deletion strains, locus YPR106W, strain ISR1, stronger effect = lower value 0.987 | S. cerevisiae deletion strains, locus YPR111W, strain DBF20, stronger effect = lower value 0.987 | S. cerevisiae deletion strains, strain NNK1, stronger effect = lower value 0.995 | S. cerevisiae deletion strains, strain TSCII, stronger effect = lower value 0.968

Cc1nn(-c2ccccc2)nc1C(=O)NNC(=S)Nc1ccc(Cl)cc1
inactive: S. cerevisiae deletion strains, locus YAL013W, strain DEP1, stronger effect = lower value 0.957 | S. cerevisiae deletion strains, locus YBR229C, strain ROT2, stronger effect = lower value 0.983 | S. cerevisiae deletion strains, locus YCL061C, strain MRC1, stronger effect = lower value 1.04 | S. cerevisiae deletion strains, locus YGR078C, strain PAC10, stronger effect = lower value 0.991 | [1] 0.889 | S. cerevisiae deletion strains, locus YHR087W, strain rtc3, stronger effect = lower value 0.988 | S. cerevisiae deletion strains, locus YJL187C, strain SWE1, stronger effect = lower value 0.954 | S. cerevisiae deletion strains, locus YJR043C, strain POL32, stronger effect = lower value 0.985 | S. cerevisiae deletion strains, locus YLR058C, strain SHM2 (second series), stronger effect = lower value 1.01 | S. cerevisiae deletion strains, locus YLR085C, strain ARP6, stronger effect = lower value 0.82 | S. cerevisiae deletion strains, locus YLR262C, strain YPT6, stronger effect = lower value 0.858 | S. cerevisiae deletion strains, locus YML094W, strain GIM5, stronger effect = lower value 0.904 | S. cerevisiae deletion strains, locus YMR263W, strain SAP30, stronger effect = lower value 1.01 | S. cerevisiae deletion strains, locus YNL153C, strain GIM3, stronger effect = lower value 1.04 | S. cerevisiae deletion strains, locus YNL322C, strain KRE1, stronger effect = lower value 1.02 | S. cerevisiae deletion strains, locus YPL241C, strain CIN2, stronger effect = lower value 0.929 | S. cerevisiae deletion strains, locus YPR135W, strain CTF4, stronger effect = lower value 0.969
active: S. cerevisiae deletion strains, locus YEL061C, strain CIN8, stronger effect = lower value 0.866 | S. cerevisiae deletion strains, locus YJR075W, strain HOC1, stronger effect = lower value 1.33 [resistant] | S. cerevisiae deletion strains, locus YLR039C, strain RIC1, stronger effect = lower value 0.785 | S. cerevisiae deletion strains, locus YNL298W, strain CLA4 (second series), stronger effect = lower value 0.835 | S. cerevisiae deletion strains, locus YNR030W, strain Alg12, stronger effect = lower value 0.854 | S. cerevisiae deletion strains, locus YPL055C, strain LGE1, stronger effect = lower value 0.814 | S. cerevisiae strains, strain wild type, stronger effect = lower value 0.887
